Test results published in the OligoGym collection.

The sequences below were run against LANCL2 (assay: pooled miR-30 sensor sort-seq; sequence = guide strand). Settings: shRNA.
Further: reference of the scale not given here.

Row | Sequence | sensor-assay potency score (higher = more potent)
1 | TTTCTTGGTCCACTTTTGCTGC | -1.18
2 | TTTCAAGTACTTCTCCTCCTTA | -0.0935
3 | TGATTCTTGGCAGACAACCGAT | -0.954
4 | AAGTTTTGTGACACATTCCTGG | 0.068
5 | TTTAATTTTGGTCTGGATCCGT | 0.159
6 | TTAACATATAGTAAATTCCAGC | -0.758
7 | AATAATAGCATTGACTACCTCT | 0.441
8 | TTTCTGTCAAGGTTTCTTGGTC | -0.185
9 | TAATAGCTGACTCACACACGGT | -0.857
10 | TTTTGTGACACATTCCTGGGAC | 0.967
11 | AATCACATCGCTACACTCCATG | -1.26
12 | TATGAAATTATGAATGATCTTC | 0.142

What follows are sequences tested against LARP1B in the same assay as above. Settings: shRNA.

Row | Sequence | sensor-assay potency score (higher = more potent)
13 | TTTCTTGACTCTCTGATCTTAC | -0.67
14 | TTCTTCTGAAGAACATAGCTGA | 0.273
15 | TAGACTGTGTCTTAGATTGAGA | -0.454
16 | TATCTCGCTTCCAACTTCGTGT | -0.146
17 | TGAAACATCAAATAACTTCTGA | 0.226
18 | TAGGATCTTGTAACCTAGGTGT | 0.016
19 | TTTATTGAAGTGATCTCTGAGG | -0.332
20 | TTCTACTTCTGTGCTATCCTTC | 0.509
21 | TTTACTAATGAGATTTAGCTTC | -0.374
22 | TAAATGTGTTTTTTCGTCCTAT | 0.39
